Consider 29 molecules from PubChem BioAssay (NCI).

The panel holds about 83,000 compounds, 20% with a hit somewhere; the sample as a whole holds those more often.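 A percent growth of 40 corresponds to 60% growth inhibition; 0 means no net growth; -100 means all cells died. Active threshold: below 10.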 A number with no mark means an inactive call. Active and inactive are the calls of the source.

The subject of this assay is M14 melanoma. Put plainly: NCI-60 one-dose screen, 48 h (100 = growth as untreated, 0 = no growth, -100 = all killed). As to conditions: 10 µM.
As to `COc1ccc(C2c3sc4ccc(C)cc4c3Oc3nc(N)nc(N)c32)cc1` (centres undefined), the growth was 74.8%.
Take `Cc1cc(N=C2NC(=O)S/C2=C\c2ccc(F)cc2)n[nH]1`: the growth is -30.7% (active).
Regarding `Cn1cc(-c2nnc(N)nc2-c2c[nH]c3ccccc23)c2cc(Br)cnc21`, the growth was 25.1%.
Take `O=C(CC(=O)Nc1ccc(Oc2ncnc3scc(Nc4n[nH]c(=S)s4)c23)cc1)Nc1ccc(Cl)cc1`: the growth was 108%.
With `O=C1NC2C=CC=CC2/C1=C1/SC(=S)N(C2CC(=O)N(c3ccc(Br)cc3)C2=O)C1=O` (centres undefined) the figure was 103%.
Consider `CC1(C)CC(=O)C2=C(C1)N(Cc1ccc(C(=O)O)cc1)C1=C(C(=O)CC(C)(C)C1)C2c1ccc(Cl)cc1`, for which the growth is 101%.
For the molecule `Cc1ccc2c(c1)C(=O)/C(=C/c1ccc([N+](=O)[O-])cc1)S2`, the growth is 97.3%.
As to `O=C(Nc1ccc(OCc2ccc(Cl)cc2)cc1)Nc1ccc(Cl)c(C(F)(F)F)c1`, the growth is 12.5%.
As to `Cn1cc(-c2nc(N)nnc2-c2c[nH]c3ccccc23)c2cc(Br)cnc21`, the growth was 8.68% (active).
In the case of `O=C(CSc1nc2ccccc2c(=O)n1-c1ccc(Cl)cc1)Nc1ccc(-c2nc3ccccc3[nH]2)cc1`, the growth was -36.6% (active).
Consider `Cc1ccc2c(c1)C(=O)/C(=C/c1c[nH]c3ccccc13)S2`, for which the growth was 64.2%.
As to `COc1cccc(O)c1/C=C1\SCc2cc3c(OC)cccc3[o+]c21`, the growth is 106%.
The figure for `COc1cc(C2CC(c3ccc(Oc4ccc(Cl)cc4)cc3)=NN2c2nc(-c3ccc(Cl)cc3)c(C#N)c(N3CCOCC3)n2)cc(OC)c1OC` (centres undefined) is 99%; for `O=C(Nc1ccc(OCC(=O)c2ccc(Cl)cc2)cc1)Nc1ccc(Cl)c(C(F)(F)F)c1` it is 33.9%; for `Cc1ccc2sc3c(c2c1)Oc1nc[nH]c(=O)c1C3c1cccc(F)c1` (centres undefined) it is 99.4%.
For `Cc1cc(N=C2NC(=O)/C(=C/c3cc(C(C)(C)C)c(O)c(C(C)(C)C)c3)S2)n[nH]1`, the growth was 24.7%.
As for `COc1ccc(C2c3sc4ccc(C)cc4c3Oc3nc[nH]c(=O)c32)cc1` (centres undefined), the growth is 73.2%.
Turning to `COc1cccc(C(=O)CSc2nc(-c3ccc(OCc4ccccc4)c(OC)c3)c(C#N)c(=O)[nH]2)c1`, the growth was 99.5%.
Regarding `Cc1ccc(COc2ccc(NC(=O)Nc3ccc(Cl)c(C(F)(F)F)c3)cc2)cc1`, the growth was 93.4%.
With `CC(C)(C)c1cc(/C=C2\S/C(=N/c3ncn[nH]3)NC2=O)cc(C(C)(C)C)c1O` the figure was 17.9%.
As to `Cn1cc(/C=C(/SS/C(=C/c2cn(C)c3cccc(C(=O)O)c23)C(=O)O)C(=O)O)c2c(C(=O)O)cccc21`, the growth is 115%.
For the molecule `COc1ccc(C(=O)COc2ccc(NC(=O)Nc3ccccc3)cc2)cc1`, the growth was 93.6%.
`CCn1c(SCC(=O)Nc2ccc(-c3nc4ccccc4[nH]3)cc2)nc2ccccc2c1=O`: the growth is -87.9% (active).
Regarding `O=C(Nc1ccc(OCc2ccc(F)cc2)cc1)Nc1ccc(Cl)c(C(F)(F)F)c1`, the growth was 9.01% (active).
`O=C(CC(=O)Nc1ccc(Oc2ncnc3scc(Nc4n[nH]c(=S)s4)c23)cc1)Nc1ccc(Br)cc1`: the growth is 98.1%.
With `COc1ccc(C(=O)COc2ccc(NC(=O)Nc3ccc(Cl)c(C(F)(F)F)c3)cc2)cc1` the figure was 19%; with `O=C(Nc1ccc(Oc2ncnc3scc(Nc4n[nH]c(=S)s4)c23)cc1)C1(C(=O)Nc2cccc(C(F)(F)F)c2)CC1`, 103%; with `O=C1NC(=S)S/C1=C\c1cn(-c2ccccc2)nc1-c1ccc([N+](=O)[O-])cc1`, 20.5%.
On to `O=C(CSc1nc2ccccc2c(=O)n1-c1ccc(Cl)cc1)Nc1ccc(-c2nc3ccc([N+](=O)[O-])cc3[nH]2)cc1`, for which the growth was 32.4%.
